# Several values for one entry are separate records, joined by “and”; a condition that tells them apart may be missing. Equal entries are not always repeated. Structures can show the parent of a compound that is named as a salt.
# Columns and labels:
# Assay in all cases: cell viability relative to vehicle control; higher = less cytotoxic
# Conditions in all cases: 10 µM
# [1] = system: K562
# Outline: (§1)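 CRISPR-edited SRSF2 P95 mutant and isogenic wild-type clones of four leukaemia lines were screened against Selleck bioactive, kinase and epigenetic probe libraries, with identity-inconsistent compounds removed. Compounds were acoustically dispensed into 384-well plates at a single 10 µM dose, with 2000 cells in 50 µL medium per well. After 48 h, supernatant was removed and CellTiter-Glo luminescence was read. Viability was expressed as percent of the on-plate DMSO vehicle control, analysed in Genedata Screener.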
# [2] = system: MARIMO
# Outline: as §1
# [3] = system: MOLM14
# Outline: as §1
# [4] = system: OCI-AML2
# Outline: as §1
Compound,cell viability ([1]; SRSF2 genotype: SRSF2 P95H/wt),cell viability ([1]; SRSF2 genotype: SRSF2 wt/wt) [%],cell viability ([2]; SRSF2 genotype: SRSF2 P95H/wt) [%],cell viability ([2]; SRSF2 genotype: SRSF2 wt/wt) [%],cell viability ([3]; SRSF2 genotype: SRSF2 P95H/wt) [%],cell viability ([3]; SRSF2 genotype: SRSF2 wt/wt) [%],cell viability ([4]; SRSF2 genotype: P95H/wt) [%],cell viability ([4]; SRSF2 genotype: wt/wt) [%]
CSc1cccc(Nc2ncc3cc(-c4c(Cl)cccc4Cl)c(=O)n(C)c3n2)c1,6.76% and 14.3%,9.82,34.3,65.4,26.6,31.6,12.8,20.9
COc1cccc(C=NCCN=Cc2cccc(OC)c2[O-])c1[O-].[Cl-].[Mn+3],100% and 97%,97.3,92,104,92.2,104,89.2,101
O=c1c2ccccc2nc(C=Cc2cccnc2)n1Cc1ccccc1,86.8% and 86.9%,79.8,74.3,90.1,78.5,82.6,78.4,75.9
CCCNC(C)C(=O)Nc1c(C)csc1C(=O)OC (stereo unspecified) [Articaine HCl],107% and 117%,114,107,106,106,107,116,99.9
CCC(C)SSc1ncc[nH]1 (stereo unspecified),14.2% and 15.1%,11.6,6.03,4.97,1.56,3.76,4.83,3.63
O=C1NC(=O)C(c2ccccc2[N+](=O)[O-])=C1Nc1ccc(O)c(Cl)c1,107% and 104%,104,98.5,91.9,90.7,107,122,120
"C[C@H](Nc1ncnc2nc[nH]c12)c1cc2cccc(Cl)c2c(=O)n1-c1ccccc1 [Duvelisib (IPI-145, INK1197)]",93.1% and 95.6%,94.3,67.6,62.3,50.2,51.6,28.7,38
Cc1cc(O)c(C(=O)CCC(C)C)c(=O)o1 [Pogostone],104% and 98.3%,101,95.7,106,96.5,99.5,95.9,99.5
O=C(NOCC(O)CO)c1cc(Br)c(F)c(F)c1Nc1ccc(I)cc1F (stereo unspecified),81.1% and 89.7%,83.2,41.3,37.3,50.1,36.6,40.6,45
C#C[C@]1(O)CC[C@H]2[C@@H]3CCc4cc(OC5CCCC5)ccc4[C@H]3CC[C@@]21C [Quinestrol],78.4% and 83.7%,71,62.4,57.9,78.8,79.2,49.7,60.6
CC1CCC2(C(=O)O)CCC3(C)C(=CCC4C5(C)CCC(OC6OCC(O)C(O)C6O)C(C)(C)C5CCC43C)C2C1(C)O (stereo unspecified) [Ziyuglycoside II],100% and 99.1%,101,97.4,99,103,99,99.6,95.6
COc1ccc(/C=C/C(=O)c2c(O)cc(OC)cc2OC)cc1 [Flavokawain A],95.5% and 92.8%,92.7,78.9,82.6,72.6,103,71.2,74.3
[F][Ti]([F])([F])[F] [Titanium tetrafluoride],102% and 89.4%,98.7,99.2,105,97.3,102,98.9,99
COc1cc2c(cc1O)[C@@H](Cc1ccc(O)c(Oc3ccc(C[C@@H]4c5cc(OC)c(OC)cc5CCN4C)cc3)c1)N(C)CC2 [Daurisoline],30.5% and 37.4%,15.9,3.28,9.42,1.06,0.83,1.65,1.01
O=c1[nH]cnc2c1ncn2[C@@H]1O[C@H](CO)[C@@H](O)[C@H]1O [Inosine],114% and 107%,121,102,118,99.7,111,98.3,114
COc1cc(C[C@@H](CO[C@@H]2O[C@H](CO)[C@@H](O)[C@H](O)[C@H]2O)[C@H](CO[C@@H]2O[C@H](CO)[C@@H](O)[C@H](O)[C@H]2O)Cc2ccc(O)c(OC)c2)ccc1O [Secoisolariciresinol diglucoside],96.7% and 93.6%,98.9,90,101,101,98.5,96.8,104
CCCS(=O)(=O)Nc1ccc(F)c(C(=O)c2c[nH]c3ncc(Cl)cc23)c1F,87.6% and 92.7%,94.9,72.2,88.4,81.4,88.1,99.2,105
Cc1cccc(C)c1N(CC(=O)Nc1ccc(-c2ncon2)cc1)C(=O)C1CCS(=O)(=O)CC1 [Amenamevir],99.9% and 92.8%,98.8,94.5,106,96.4,105,88.5,93.4
Cc1cc(O)c(C(=O)N[C@@H](C(=O)N[C@@H]2C(=O)N3C(C(=O)O)=C(CSc4nnnn4C)CS[C@H]23)c2ccc(O)cc2)cn1 [Cefpiramide sodium],111% and 107%,104,109,115,107,110,99.7,99.8

Compound,cell viability ([1]; SRSF2 genotype: SRSF2 P95H/wt),cell viability ([1]; SRSF2 genotype: SRSF2 wt/wt) [%],cell viability ([2]; SRSF2 genotype: SRSF2 P95H/wt) [%],cell viability ([2]; SRSF2 genotype: SRSF2 wt/wt) [%],cell viability ([3]; SRSF2 genotype: SRSF2 P95H/wt) [%],cell viability ([3]; SRSF2 genotype: SRSF2 wt/wt) [%],cell viability ([4]; SRSF2 genotype: P95H/wt) [%],cell viability ([4]; SRSF2 genotype: wt/wt) [%]
CN1C(CCl)Nc2cc(Cl)c(S(N)(=O)=O)cc2S1(=O)=O (stereo unspecified) [Methyclothiazide],92.4% and 91.5%,98.4,96.5,100,90,97.4,96.3,99
COc1ccc(Cn2c3ncnc4c(ncn4Cc4ccc(OC)cc4)c-3nc2=O)cc1,1.11% and 1.3%,0.98,4.49,17.2,9.44,2.32,4.12,5.63
CCO[C@@H]1OC(=O)C[C@@H]1NC(=O)[C@@H]1CCCN1C(=O)[C@@H](NC(=O)c1ccc(N)c(Cl)c1)C(C)(C)C [Belnacasan (VX-765)],99.5% and 102%,94,95.2,104,97.7,98.1,103,104
Cc1cc(C)nc(NS(=O)(=O)c2ccc(N)cc2)n1 [Sulfamethazine],108% and 111%,108,105,109,110,110,119,96.2
O=C1NC(=O)/C(=C/c2cccc(C(F)(F)F)c2)S1,107% and 103%,110,105,94.9,97.4,102,111,104
COc1cc(N2CCC(N3CCN(C)CC3)CC2)ccc1Nc1ncc(Cl)c(Nc2ccccc2S(=O)(=O)C(C)C)n1,78.8% and 75.5%,72.5,36.4,30.1,7.58,12.7,7.82,16.6
O=C(Nc1c(Cl)cncc1Cl)c1ccc(OC(F)F)c(OCC2CC2)c1 [Roflumilast (Daxas)],96.8% and 106%,105,116,114,105,109,103,96
CC(C)n1cnc2c(NCCc3ccc(O)cc3)nc(-c3csc4ccccc34)nc21 [StemRegenin 1],50.9% and 50.1%,56,84.6,92.4,64.5,89.6,86.8,83.5
Clc1cccc(Cl)c1NC1=NCCN1 [Clonidine hydrochloride (Catapres)],98.5% and 103%,105,110,113,89.2,103,115,101
CCOC(=O)c1[nH]c2cc(Cl)ccc2c1C(C(=O)NC(C)(C)C)N(C=O)Cc1ccc(Cl)cc1 (stereo unspecified),78.9% and 75.1%,75.3,68.1,74.4,44.1,57.5,77.3,64.2
CCn1cc(C(=O)O)c(=O)c2ccc(C)nc21 [Nalidixic acid (NegGram)],96.8% and 104%,106,107,101,105,109,104,91.1
CCC(C)(Oc1ccc(C2(c3ccc(OC(C)(CC)C(=O)O)cc3)CCCCC2)cc1)C(=O)O (stereo unspecified) [Clinofibrate],95.4% and 93.2%,93.7,92.4,102,93.8,96.6,90.4,102
O=C(O)c1ccc2c3c1cccc3c(=O)n1c3ccccc3nc21,104% and 102%,102,107,106,96.6,99.9,104,97.5
CCCCCCCCCCCCCC(=S)NCCCC[C@H](NC(=O)OCc1ccccc1)C(=O)Nc1ccccc1 [Thiomyristoyl],82.1% and 77.7%,81.9,81.4,97.3,82,83.8,90.2,86.3
Nc1ccc(/C=C/C(=O)NCc2cc3cc(-c4ccc(C(=O)N5CCC(F)(F)CC5)cc4)cc(-c4ccc(F)cc4)c3o2)cn1,19.8% and 14.3%,19.1,10,13.1,4.36,1.09,4.54,4.59
O=C(CCCCCN1C(=O)c2cccc3cccc(c23)C1=O)NO [Scriptaid],1.69% and 12.5%,11.4,4.53,4.11,0.6,0.53,0.32,0.98
COC[C@H]1C[C@@H](c2nc(-c3ccc4c(c3)COc3cc5c(ccc6nc([C@@H]7CC[C@H](C)N7C(=O)[C@@H](NC(=O)OC)C(C)C)[nH]c65)cc3-4)c[nH]2)N(C(=O)[C@H](NC(=O)OC)c2ccccc2)C1 [Velpatasvir],95.6% and 98.5%,87.6,88.2,91.6,90.1,93.5,98,93.6
CC(=O)c1ccccc1 [Acetophenone],98.7% and 89.7%,91.4,84.5,91.5,90.6,91.1,85.3,83.6

# Reference: the supplement of paper PMC10981050
